Measured values from PubChem BioAssay (NCATS).
Records with an inconclusive call do not appear. Unmarked numbers belong to inactive results. Active and inactive are the calls of the source. The call rests on the fitted dose curve; in most records, active means well fitted inhibition curve with a large enough effect; inconclusive means small, poorly fitted or top-dose-only effect; inactive means no such curve, though single readings can be large or run the other way.

test: Primary qHTS for inhibitors of La Crosse Virus (LACV) - induced cell death in SH-SY5Y cells (AID 1508616); settings: SH-SY5Y LACV cytopathicity rescue, ATP luminescence, 6 d; series mostly up to 9.63 µM; activity change: at the top concentration;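 on activity change: top concentration of the series differs between compounds; 0% = infected DMSO wells and 100% = uninfected DMSO wells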
Source text: Assay Provider: Karin Peterson Ph.D.
National Institute of Allergy and Infection Diseases, National Institute of Health
La Crosse Virus (LACV) is a California serogroup mosquito-borne arbovirus, family Peribunyaviridae, which is an endemic pathogen in North America and can induce a rare, life-threatening neurological disease in children. LACV was first isolated in the early 1960s, from a summer "rural encephalitis" case in La Crosse, Wisconsin, USA. Since then, LACV encephalitis cases have been found in more than twenty states, with most cases in the Mississippi and Ohio River basins. The life cycle of LACV is maintained between the vector, the eastern tree-hole mosquito Aedes triseriatus, and vertebrate hosts including eastern gray squirrels (Sciurus carolinensis) and chipmunks (Tamiasstriatus grinseus). […] Most LACV infections in humans are asymptomatic or induce mild clinical symptoms of fever, headache, lethargy and vomiting. However, in some cases LACV can cause severe neuroinvasive disease, including encephalitis, meningitis, and meningoencephalitis, requiring hospitalization. To date, there is neither a licensed vaccine nor a Food and Drug Administration (FDA) approved antiviral therapy available to prevent or treat LACV encephalitis. The primary treatment for viral encephalitis is palliative care due to the lack of therapeutics. In the current study, we conducted a screen of 4,096 FDA approved and bioactive small molecules against LACV, by screening for rescue of LACV-induced cell death in SH-SY5Y cells.
LACV-induced cytopathicity assay
SEQUENCE No. (1,2, 3, etc.); […] (e.g., Cells, Incubation, Reagent, etc.); VALUE and DESCRIPTION.
1. Reagent; 2 uL; Cell solution.
3. Compounds; 23nL; Compound library
4. Reagent; 12 uL; LACV virus
6. Reagent; 24 uL; ATPLite (PerkinElmer)
7. Time; 5 min; Room temperature
8. Detection; Luminescence; View
NOTES (numbers refer to sequence above)
1. Seed 6000 SH-SY5Y cells (ATCC CRL-2266) in 2 microL/well media (DMEM/F12 10% FBS, 1x L-Glutamine, 1x Pyruvate, 1x NEAA, 1x Pen/Strep) in 384-well assay plates (tissue culture treated, white, solid bottom).
2. Incubate at 37 degrees C with 5% CO2 for 24 hr.
3. Dispense 23 nL/well compounds in DMSO via pin transfer.
4. Dispense 12 microL/well of LACV (LACV/human/1978) in media at 0.01 MOI.
5. Incubate at for 6 days at 37C 5% CO2
6. Dispense 24 microL/well of ATPLite 1step Luminescence assay system (PerkinElmer).
7. Incubate for 5 min at room temperature.
8. Read luminescence signal (Viewlux plate reader, PerkinElmer). Data was normalized with DMSO control wells containing LACV as 0%, and DMSO control wells without virus as 100%.
Potency means the concentration at half of the fitted maximal effect.

SMILES | activity change | Potency
Nc1nc(Cl)nc2c1ncn2[C@@H]1O[C@H](CO)[C@@H](O)[C@H]1O | -20.3% | 
CCCCC/C=C\CC(O)/C=C/c1cccc(CC(O)CCCCO)n1 (stereo not given) | 14.5% | 
C=CC(N)CCC(=O)O (stereo not given) | 10.5% | 
CCCCCCCCCCCCCCCCCC(=O)O | -1.53% [at 4.29 µM] | 
Cc1ccc(O)c(-n2nc3ccccc3n2)c1 | -10.8% [at 4.29 µM] | 
N=C1N=C(N)c2cc3ccccc3cc21 | 30.3% [at 8.54 µM] | 
CCOC(=O)c1ccccc1O | -1.49% [at 4.29 µM] | 
CC1OC1P(=O)(O)O (stereo not given) | 5.34% | 
O=C(Nc1cccc(C(=O)Nc2ccc(S(=O)(=O)O)c3cc(S(=O)(=O)O)cc(S(=O)(=O)O)c23)c1)Nc1cccc(C(=O)Nc2ccc(S(=O)(=O)O)c3cc(S(=O)(=O)O)cc(S(=O)(=O)O)c23)c1 | 7.63% | 
Cc1cc(O)c2ccccc2c1O | 4.8% [at 4.29 µM] | 
NCCCCCCCCCCN | -7.74% | 
CN=c1nc(-c2ccccc2)n(-c2ccccc2)s1 | 29.4% | 
C[N+]1(C)C2CC(OC(=O)[C@H](CO)c3ccccc3)CC1C1OC12 (stereo not given in full) |  | inactive
C=C[C@@H]1CN2CC[C@@H]1C[C@H]2[C@H](O)c1ccnc2ccc(OC)cc12 | -15% | 
S=C(S)OC1CC2CC1C1CCCC21 (stereo not given) | 1.86% | 
O=C(O)CNC(=O)C(CS)Cc1ccccc1 (stereo not given) | 18.3% | 
CCCCCCCC/C=C/C(=O)O | -2.74% [at 4.29 µM] | 
CCCCCCOc1ccccc1C(N)=O | 13.8% [at 4.29 µM] | 
O=C(O)c1cc(=O)c2c(Cl)cc(Cl)cc2[nH]1 | -11.2% | 
NCC1OC(O[C@H]2[C@H](O)[C@@H](OC3C(O)C(N)CC(N)C3OC3OC(CO)C(O)C(O)C3N)O[C@@H]2CO)C(N)C(O)C1O (stereo not given in full) | 46.8% | 

SMILES | activity change | Potency
NCCCCC(=O)O | -8.8% | 
CN(C)CCCO[C@@H]1[C@H]2OC(C)(C)O[C@H]2O[C@@H]1[C@H](O)CO | 6.29% | 
CC(N)C(=O)OC(C)(C)Cc1ccc(Cl)cc1 (stereo not given) |  | inactive
O=C(O)[C@@H]1C[C@H](C(=O)O)N1 | 25.5% | 
CC(C(=O)O)c1ccc2c(c1)[nH]c1ccc(Cl)cc12 (stereo not given) | 25.2% [at 4.29 µM] | 
CN1CCN(c2cc3c(nn2)Oc2ccccc2N3C)CC1 | 13.6% [at 1.78 µM] | 
CCCCN1CCC(n2c(=O)[nH]c3ccccc32)CC1 | 11% | 
CN(C)C(N)=NCCC[C@H](N)C(=O)O | -18.9% | 
NC(=O)C(=O)O | -20% | 
COC1=C(OC)C(=O)c2ccccc2C1=O | -28.3% | 
Oc1ccccc1O |  | 2000 nM (active)
Oc1cc2c(cc1O)CN(C(=S)NCCc1ccc(Cl)cc1)CCC2 |  | 2240 nM (active)
O=C(O)CC1CC(c2ccccc2)=NO1 (stereo not given) | 34.6% | 
CC(C)(C=O)Cc1cc(C(C)(C)C)c(O)c(C(C)(C)C)c1 | 36.3% | 
O=C(O)/C=C/C(O)c1ccc(Cl)cc1 (stereo not given) | 26.4% | 
CCCN(CC1CC1)c1nc(C)nc(Nc2c(Cl)cc(Cl)cc2Cl)c1Cl | 98% | 
C[N+]1(C)CCC(OC(=O)C(c2ccccc2)c2ccccc2)CC1 | -10.6% | 
COC(=O)c1c(C)[nH]c(C)c1C(=O)c1ccccc1Cc1ccccc1 | 31.6% | 
Oc1cc(O)cc(/C=C/c2ccc(O)c(O)c2)c1 |  | 3160 nM (active)
NCCSSCCN | 15.6% | 
